Records with an inconclusive call do not appear. Entries that show only a call come without a potency. The source made the active and inactive calls. The call rests on the fitted dose curve; in most records, active means well fitted inhibition curve with a large enough effect; inconclusive means small, poorly fitted or top-dose-only effect; inactive means flat fitted curve, though single readings scatter.
Each compound was assayed against Calcium and integrin-binding protein 1 (Homo sapiens) (UniProt Q99828) (assay: Primary qHTS for Identification of Calcium Integrin Binding Protein 1 (CIB1) Competitor (AID 1508620;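 further: GST tagged CIB1 binding a fluorescein labelled alphaIIb integrin peptide tracer; top concentration of the series differs between compounds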)). Conditions: CIB1-GST / FITC-alphaIIb peptide fluorescence polarization; series mostly up to 114 µM.
Method in brief: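 CIB1-GST (1 uM final) and compound incubated 15 min at room temperature before adding FITC-alphaIIb peptide tracer (100 nM final). Competition for binding read by fluorescence polarization (ex 480, em 540) after another 15 min at room temperature.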

Calcium and integrin-binding protein 1 (Homo sapiens), sequence (Q99828 whole entry, looked up): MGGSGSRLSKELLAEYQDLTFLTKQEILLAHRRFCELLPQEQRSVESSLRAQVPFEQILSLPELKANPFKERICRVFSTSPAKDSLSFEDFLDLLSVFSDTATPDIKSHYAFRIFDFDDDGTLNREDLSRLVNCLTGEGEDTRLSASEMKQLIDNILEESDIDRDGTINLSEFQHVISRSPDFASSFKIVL

Compound	Potency
COc1cc(N2CCOCC2)ccc1NC(=O)c1csc(-c2cccnc2)n1	inactive
CC(=O)OC1CC(C)C2(CCC3(CC(=O)OC3O)O2)C2(C)CCCC(C)(C)C12 (centres undefined)	inactive
CCC(C)/C=C(C)/C=C/C1=CC2=CC(=O)C3(C)OC(C)(O)C(C(=O)OC)C3C2=CO1 (centres undefined)	inactive
O=C(/C=C/c1ccccc1O)O[C@@H]1O[C@H](CO)[C@@H](O)[C@H](O)[C@H]1O	inactive
O=C(Nc1cccc(C(F)(F)F)c1)Nc1ccc(Br)cc1-c1nn[nH]n1	inactive
CC(OC1OCCN(Cc2n[nH]c(=O)[nH]2)C1c1ccc(F)cc1)c1cc(C(F)(F)F)cc(C(F)(F)F)c1 (centres undefined)	inactive
Cc1nc2ccc(CN(C)c3ccc(C(=O)NC(CCC(=O)O)C(=O)O)s3)cc2c(=O)[nH]1 (centres undefined)	inactive
C=C1/C(=C/C=C2\CCC[C@]3(C)[C@@H]([C@@H](C)OCCC(O)(CC)CC)CC[C@@H]23)C[C@@H](O)C[C@@H]1O	inactive
CCCCCCCCn1cc(CN(CC)CC)c2cc(-c3cnc(N)nc3)ccc21	inactive
CC(=O)O[C@H]1CC[C@]2(C)[C@H]3CC[C@]4(C)Oc5oc(C)cc(=O)c5C[C@H]4[C@]3(C)CC[C@H]2C1(C)C	inactive
COc1cc(C(C)=O)c(OC)c2c1OC(C)(C)C=C2	inactive
CNCCN1CCC(c2cc(CN(C)C(=O)c3cccc(Oc4ccccc4)c3)ccn2)CC1	inactive
CC1=CC2/C=C(\C)CCC(O)C/C=C/C(=O)OC23C(=O)NC(CC(C)C)C3C1C (centres undefined)	inactive
CC(=O)[C@H]1CC[C@H]2[C@@H]3CC=C4C[C@@H](OS(=O)(=O)O)CC[C@]4(C)[C@H]3CC[C@]12C	inactive
